This note sets out measurements from the supplement of paper PMC6555819.

The test system of this test is RARg homodimer (NR concentration 270 nM). The experiment in a line: PBM binding z-score (relative to random genomic background probes); higher = stronger binding; sequences stand for … in GC…GCGATTGACAGCGTAGAATGAAGG
Put shortly:
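For binding z-scores, the reference was random background probes on custom Agilent 4×180K protein-binding microarrays. These arrays were incubated 1 h with ligand-free nuclear receptor dimers in PBS pH 7.4, 2% milk, 0.02% Triton X-100, 1 mM DTT, 0.2 mg/mL BSA and 0.4 mg/ml salmon testes DNA. Fluorescence was scanned after antibody detection of each partner (one per run) and regression-normalized.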
In the case of CCGAGTAGGTTATGGGGCATCCAGGCAACGGTGA, the PBM binding z-score was 0.586.
For GGAAAGAGGGCAAAGTTGATAGCATCTGTCGACG the value was 2.38; for CAGCCTAGGTCAAGGCCAGTATAGGAGGAACGTT, 4.9.
AGTATTAGTTGAGACGAGGGCAACCGATAGGTTG showed a PBM binding z-score of 0.922.
For TCTCGGAGGACACGAAAGATCAGAGCTCGACATC the value was 1.18.
As for ATAAGTAGGTTAAGGGTCATTCAGGTTGGTTCGC, the figure is 3.75.
As for CCTAGTTGGTTAGGAGGTCACACACCGGATATGA, the figure is 3.53.
CGTCAAAGTTCAACTAAGGTAACGGAAAGCACGC came in with a PBM binding z-score of 6.88.
ATCTCTAGGTAACAGTTCAGTGAATCCCGAGGAT: the PBM binding z-score turned out to be 0.845.
For TAGCCTAGGTCAGATCGGGCCACTATACGCTATA the value was 3.37; for CGTCAAAGTTAAACTAAGGTAACGTAAAGCACGC, 0.659; for ACTTACGGGTCAACGAGGTTTTAGCACGCGTATA, 4.9.
For CCTGCTAGGTCAATGGTTAGCTAAAGCAGCTCGC the value was 3.9; for CGTCAAAGTTCATCTAAGGTAACGTAAAGCACGC, 6.43.
Consider TCTTGTAGATCAAAGGTTAAGTAAGCCGAAGCCT, for which the PBM binding z-score came out at 1.14.
As for CCGACTGGGGCAGAAAGGGTACCATACCATCCGG, the figure is 0.273.
As for GCTGCTAGGTCAACTGATGGTCAGGTAAAGCTCG, the figure is 5.23; as for TCAGACAGGTGCAGGTAACTCAGGTACGCAGTCG, -0.0497.
For TAGCCTAGGTCATGCGGGCCGGTATAGTGTCGGC the value was 4.32; for TTTTGTAGATCAATAGAGGTTAAGAAAGTGCGCT, 0.869.
As to TAGCCTAGGTCATTGGTCCAGTATAGTACGCATC, the PBM binding z-score is 3.82.
Consider TCATATAGGTAAATGCAAGGTGAAAGTCCGATCT, for which the PBM binding z-score stood at 0.776.
As for ATCTCGAGGTAACAAGTTCAGTGAAAGAGAGGAC, the figure is 1.42; as for AATACAGGGTCATCGTAGGCCAGAGAACGCACAG, 5.66; as for GCAGACAAGTGAAACGCAGGTAACTCAGGGTGGC, -0.436.
Take TCATATAGGTAATACGGGTGAAAGTCGGCATCTA: the PBM binding z-score was 0.383.
For GCGTATAGGTAATACAAGGTGAAAGTCCGATTGT the value was 0.499; for CAAACTAAGTCAAAGGTCAAAGTCGAGCCAACCA, 5.86.
For GCTATTAGTTGAAAGGCCAACCGAATGATTCTCG the value was 0.862.
As for GCATAGAGGTAATACAAGGTGAAAGTCCGATTGT, the figure is 0.537; as for ATATGTAGGTTTAGGGTCATTCAGGTTGGTTCGC, 2.43.
In turn, TCTCGGAGGACACGAAAGGTCAGAGTTCGACATC showed a PBM binding z-score of 5.71.
As for TAGCCTAGGTCTTTGGGCCAGTATAGTACGCATC, the figure is -0.164; as for CCTCGGAGGACAGAAGGCCAGAGCTGTCCGCTTT, 0.0875.
For TTACCAAGGTGTAAGGTCGTTGATGCACGCCTTG the value was 0.368; for ATCTCTAGATAACAAGTTCAGTGAAAGAGAGGAC, 0.933.
For ATCGAAAGGTCGAGGTGAATATAGAGAAAGGGAA the value was 4.51.
On to CATACAGGGTTAGCTAGGCCAGAGTAGGGACGGC, for which the PBM binding z-score came out at 0.633.
For CCTGCTATGTCATGGTCAGCTAATCTACAGTATG the value was 0.62; for AGAATGAGGTAATTAAGATCAGGGAATTGCGGTC, 0.0569.
